Measurements as given in PubChem BioAssay.
Activity calls are given as the source filed them. Unless noted, the rule behind the calls is not given here.

Assays:
[1] = test system: Wnt5a (protein binding on small-molecule microarray); assay: Wnt5a binders on small-molecule microarray, primary screen, biophysical, 635/667 nm fluorescence (AID 1142); details: 635 nm fluorescence, higher = more signal;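 note: fluorescence read at 667 nm with signal to noise per printed feature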
[2] = cell viability in Huh7 cells, primary screen, cytotoxicity control for HCV replication inhibitor project, CellTiter-Glo luminescence, basal, 48 h (AID 1143); details: Huh7 HCV replicon, higher = more signal, called active from +8 up or from −8 down;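 note: Huh7 hepatoma cells carrying a hepatitis C replication reporter with no stimulus; test concentration not given here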
[3] = P. aeruginosa biofilm formation inhibitors, primary screen, PAO1 strain, BacTiter-Glo luminescence, LB-PBS (AID 1144); details: 12 h, higher = more signal
[4] = CREB reporter modulators without forskolin, primary screen, cell-based, PC12, CRE-LacZ reporter, unstimulated (AID 1145); details: no forskolin, luminescence, 4.5 h, higher = more signal, called active from +8 up or from −8 down
[5] = CREB reporter modulators under forskolin, primary screen, cell-based, PC12, CRE-LacZ reporter, forskolin-stimulated (AID 1146); details: luminescence, 4.5 h, higher = more signal, called active from +8 up or from −8 down;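 note: PC12 cells with 6xCRE LacZ reporter stimulated by forskolin 10 µM; beta-galactosidase reporter signal reflecting CREB driven transcription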
[6] = molecular target: Streptavidin (Streptomyces avidinii) (UniProt P22629); assay: streptavidin binders on small-molecule microarray, primary screen, artefact control for SMM compound annotation, biophysical, 635/667 nm fluorescence (AID 1147); details: streptavidin binding, higher = more signal;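 note: signal reflects streptavidin binding to arrayed compounds as a control protein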
[7] = small-molecule binders of probe aInhba, primary screen, biochemical, small-molecule microarray, 635/667 nm fluorescence (AID 1148); details: higher = more signal;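 note: score merges 667nm spot fluorescence with signal-to-noise for antibody binding to printed compounds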
Torsin-1A (Homo sapiens) [8] = molecular target: Torsin-1A (Homo sapiens) (UniProt O14656); assay: torsin A binders from cell lysate, primary screen, small-molecule microarray, wild-type, 635/667 nm (AID 1149); details: COS7 hTOR1A-WT lysate, 635 nm fluorescence, higher = more signal
Torsin-1A (Homo sapiens) [9] = molecular target: Torsin-1A (Homo sapiens) (UniProt O14656); assay: small-molecule binders of mutant TOR1A in lysate, primary screen, cell lysate, small-molecule microarray, COS7 lysate, 635/667 nm fluorescence (AID 1150); details: COS7 hTOR1A mutant lysate, 635 nm fluorescence, higher = more signal;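 note: score pools 667 nm emission and signal to noise measuring lysate protein binding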
[10] = test system: Sonic hedgehog protein (Shh); assay: small-molecule binders of Shh protein, primary screen, biochemical, small-molecule microarray, 635/667 nm fluorescence (AID 1151); details: small-molecule microarray binding, 635 nm fluorescence; higher = more signal;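 note: Shh protein binding to compounds spotted on small-molecule microarray slides; score combines spot fluorescence intensity with signal-to-noise across triplicate slides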
[11] = E. coli DRC41 culture turbidity changes, primary screen, E. coli filamentation inducer project, strain DRC41, OD650, 48 h (AID 1152);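 note: E. coli MC1000 strain DRC41 lacking acrAB efflux pump and sulA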; details: E. coli DRC41 (acrAB sulA), higher = more signal, called active from +8 up or from −8 down
[12] = small-molecule binders of probe aLefty1, primary screen, biochemical, small-molecule microarray, 635/667 nm fluorescence (AID 1153); details: higher = more signal;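 note: score merges spot fluorescence with signal-to-noise ratio from the scanned slide images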
[13] = PSAC antagonists in infected red cells, primary screen, cell-based, P. falciparum Indochina, OD700, 1 h (AID 1154); details: P. falciparum Indochina infected RBC osmotic lysis, higher = more signal, called active from +8 up or from −8 down
[14] = PSAC antagonists in infected red cells, primary screen, cell-based, P. falciparum Indochina, OD700, 2 h (AID 1155);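 note: lysis reports solute entry through the parasite surface anion channel PSAC; channel blockers reduce lysis of infected cells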; details: P. falciparum Indochina infected erythrocytes, osmotic lysis OD700; higher = more signal, called active from +8 up or from −8 down
[15] = osmotic lysis modulators in infected erythrocytes, primary screen, PSAC antagonist project, cell-based, P. falciparum Indochina, OD700, 3 h (AID 1156); details: higher = more signal, called active from +8 up or from −8 down
[16] = PSAC antagonists in infected red cells, primary screen, cell-based, P. falciparum Indochina, OD700, 18 h (AID 1157); details: P. falciparum Indochina infected erythrocytes, osmotic lysis OD700, 18 h; higher = more signal, called active from +8 up or from −8 down
[17] = modulators of S6 phosphorylation in cells, primary screen, cell-based, A549, cytoblot, luminescence, serum-stimulated (AID 1158); details: A549 phospho-S6 cytoblot, 5 h, higher = more signal;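 note: serum-stimulated A549 lung adenocarcinoma cells; signal is phosphorylated S6 detected by cytoblot immunostaining with HRP secondary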
[18] = molecular target: NADPH oxidase 2 (Homo sapiens) (UniProt P04839); assay: NOX2-dependent H2O2 signal modulators, primary screen, NOX inhibitor project, cell-based, HEK293-NOX2, PMA-stimulated, Amplex Red fluorescence (AID 1159); details: 45 min, higher = more signal, called active from +8 up or from −8 down; note: test concentration not given here
[19] = molecular target: NADPH oxidase 4 (Homo sapiens) (UniProt Q9NPH5); assay: NOX4-dependent H2O2 signal modulators, primary screen, NOX inhibitor project, cell-based, HEK293-NOX4, tetracycline-induced, Amplex Red fluorescence (AID 1160); details: 45 min, higher = more signal, called active from +8 up or from −8 down
[20] = molecular target: NADPH oxidase 5 (Homo sapiens) (UniProt Q96PH1); assay: NOX5-dependent H2O2 signal modulators, primary screen, NOX inhibitor project, cell-based, HEK293-NOX5, Amplex Red fluorescence (AID 1161); details: HEK293-NOX5, ionomycin, 45 min, higher = more signal
Chain of NADPH oxidase 5 (Homo sapiens) (Q96PH1 whole entry, looked up): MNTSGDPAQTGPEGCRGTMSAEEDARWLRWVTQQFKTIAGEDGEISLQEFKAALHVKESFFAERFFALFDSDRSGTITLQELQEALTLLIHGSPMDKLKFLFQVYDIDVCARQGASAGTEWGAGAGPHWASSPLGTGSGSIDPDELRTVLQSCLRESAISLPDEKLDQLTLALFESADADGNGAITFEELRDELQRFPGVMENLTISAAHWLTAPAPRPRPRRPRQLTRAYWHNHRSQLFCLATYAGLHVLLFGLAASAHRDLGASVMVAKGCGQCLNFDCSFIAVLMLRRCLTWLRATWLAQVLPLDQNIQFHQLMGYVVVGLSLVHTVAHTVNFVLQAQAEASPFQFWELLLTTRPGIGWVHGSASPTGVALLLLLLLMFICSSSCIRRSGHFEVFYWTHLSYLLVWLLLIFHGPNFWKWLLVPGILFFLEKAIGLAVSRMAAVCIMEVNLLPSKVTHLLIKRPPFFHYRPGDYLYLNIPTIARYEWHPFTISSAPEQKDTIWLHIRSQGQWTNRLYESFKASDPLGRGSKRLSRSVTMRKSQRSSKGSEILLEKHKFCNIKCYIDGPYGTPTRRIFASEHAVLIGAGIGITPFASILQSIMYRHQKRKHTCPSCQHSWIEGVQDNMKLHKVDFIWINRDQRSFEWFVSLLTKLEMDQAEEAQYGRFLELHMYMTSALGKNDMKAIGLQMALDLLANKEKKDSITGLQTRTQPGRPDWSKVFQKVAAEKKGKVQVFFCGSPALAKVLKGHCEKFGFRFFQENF

Chain of Streptavidin (Streptomyces avidinii) (P22629 whole entry, looked up): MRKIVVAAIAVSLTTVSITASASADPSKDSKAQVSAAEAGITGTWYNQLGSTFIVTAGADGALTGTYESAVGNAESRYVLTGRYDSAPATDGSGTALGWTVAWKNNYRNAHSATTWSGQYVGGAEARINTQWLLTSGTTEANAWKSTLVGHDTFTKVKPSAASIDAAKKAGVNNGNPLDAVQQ
Chain of NADPH oxidase 4 (Homo sapiens) (Q9NPH5 whole entry, looked up): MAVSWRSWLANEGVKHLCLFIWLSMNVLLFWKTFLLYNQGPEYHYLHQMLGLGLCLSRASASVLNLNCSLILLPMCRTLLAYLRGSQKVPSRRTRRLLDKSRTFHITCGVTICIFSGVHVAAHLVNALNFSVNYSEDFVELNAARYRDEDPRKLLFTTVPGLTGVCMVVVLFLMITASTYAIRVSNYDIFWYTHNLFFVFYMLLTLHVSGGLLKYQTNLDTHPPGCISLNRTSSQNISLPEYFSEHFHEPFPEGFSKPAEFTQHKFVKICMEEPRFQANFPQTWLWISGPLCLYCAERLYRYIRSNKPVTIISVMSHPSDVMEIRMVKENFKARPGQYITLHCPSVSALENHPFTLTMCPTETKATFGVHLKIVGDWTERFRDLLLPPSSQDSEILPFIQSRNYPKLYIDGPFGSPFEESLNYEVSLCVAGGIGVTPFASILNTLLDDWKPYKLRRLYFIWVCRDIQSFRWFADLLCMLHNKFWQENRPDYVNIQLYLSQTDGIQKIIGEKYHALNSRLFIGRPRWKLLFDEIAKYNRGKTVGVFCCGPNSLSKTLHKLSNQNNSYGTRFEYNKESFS
Chain of NADPH oxidase 2 (Homo sapiens) (P04839 whole entry, looked up): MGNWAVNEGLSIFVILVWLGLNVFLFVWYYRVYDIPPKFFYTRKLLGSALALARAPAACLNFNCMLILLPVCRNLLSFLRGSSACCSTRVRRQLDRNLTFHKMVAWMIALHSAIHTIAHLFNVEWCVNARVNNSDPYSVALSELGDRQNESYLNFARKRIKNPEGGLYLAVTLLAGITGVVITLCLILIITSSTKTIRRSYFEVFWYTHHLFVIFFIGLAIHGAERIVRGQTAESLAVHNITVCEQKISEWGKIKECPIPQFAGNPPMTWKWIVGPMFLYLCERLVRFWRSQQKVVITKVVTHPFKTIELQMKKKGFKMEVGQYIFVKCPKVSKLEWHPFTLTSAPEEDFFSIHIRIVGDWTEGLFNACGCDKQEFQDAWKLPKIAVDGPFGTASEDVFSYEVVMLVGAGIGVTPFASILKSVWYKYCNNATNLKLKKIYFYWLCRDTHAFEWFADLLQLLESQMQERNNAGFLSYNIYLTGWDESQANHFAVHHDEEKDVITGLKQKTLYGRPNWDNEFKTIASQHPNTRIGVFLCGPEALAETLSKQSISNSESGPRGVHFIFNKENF
Chain of Torsin-1A (Homo sapiens) (O14656 whole entry, looked up): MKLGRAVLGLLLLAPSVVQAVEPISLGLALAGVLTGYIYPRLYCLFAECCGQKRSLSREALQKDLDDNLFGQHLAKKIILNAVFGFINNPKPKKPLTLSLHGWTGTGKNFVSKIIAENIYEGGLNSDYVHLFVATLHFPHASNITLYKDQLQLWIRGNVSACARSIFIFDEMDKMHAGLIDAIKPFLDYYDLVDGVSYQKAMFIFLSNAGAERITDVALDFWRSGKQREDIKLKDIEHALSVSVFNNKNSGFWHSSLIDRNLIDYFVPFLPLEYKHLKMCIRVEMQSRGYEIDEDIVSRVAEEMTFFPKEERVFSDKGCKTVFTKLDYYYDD

Row | SMILES | composite z-score [1] | z-score [2] | z-score [3] | z-score [4] | z-score [5] | composite z-score [6] | composite z-score [7] | composite z-score (Torsin-1A (Homo sapiens) [8]) | composite z-score (Torsin-1A (Homo sapiens) [9]) | composite z-score [10] | z-score [11] | composite z-score [12] | z-score [13] | z-score [14] | z-score [15] | z-score [16] | z-score [17] | z-score [18] | z-score [19] | z-score [20]
1 | CC1(C)O[C@H]2OC([C@H](O)CON3C(=O)c4ccccc4C3=O)[C@H](O)[C@H]2O1 (stereo not given in full) | -0.0105 | 0.929 (inactive) | 0.425 (inactive) | 0.831 (inactive) | 0.266 (inactive) | -0.467 | 0.0319 | 0.0012 | 0.129 | 0.0991 | 0.336 (inactive) | -0.352 | -0.36 (inactive) | -0.215 (inactive) | -0.356 (inactive) | -0.266 (inactive) | -0.339 | 0.821 (inactive) | 0.146 (inactive) | 0.145
2 | COc1cccc([C@H]2Oc3ccc(OC)cc3C(=NOCC[C@@H]3C=C[C@H](OC(C)=O)[C@@H](COC(C)=O)O3)[C@@H]2O)c1 | 0.0377 | -0.0868 (inactive) | 1.43 (inactive) | 5.08 (inactive) | 0.497 (inactive) | -0.112 | -0.154 | 0.186 | 0.273 | 0.509 | -1.05 (inactive) | -0.18 | 1.16 (inactive) | 0.236 (inactive) | -0.125 (inactive) | 0.416 (inactive) | -1.04 | 0.511 (inactive) | 1.03 (inactive) | -0.14
3 | COC(=O)[C@H](CCSC)NC(=O)CC=C[C@@H](C)CO | 0.848 | -0.62 (inactive) | -0.449 (inactive) | 0.75 (inactive) | 0.118 (inactive) | -1.27 | -0.128 | 3.29 | 3.16 | 2.18 | 0.193 (inactive) | -0.101 | 0.291 (inactive) | 0.317 (inactive) | -0.0396 (inactive) | -0.167 (inactive) | 0.81 | 1.58 (inactive) | -1.2 (inactive) | 0.613
4 | O=C1[C@H]2CCn3c(=O)n(-c4ccccc4)c(=O)n3[C@H]2[C@H](O)[C@@H]2O[C@H]12 | 0.0253 | 0.332 (inactive) | 0.102 (inactive) | -0.0164 (inactive) | 0.0871 (inactive) | 0.556 | -0.272 | 0.0097 | 0.109 | 0.24 | -0.323 (inactive) | -0.391 | -0.132 (inactive) | 0.105 (inactive) | 0.337 (inactive) | 0.304 (inactive) | -0.236 | -1.3 (inactive) | -0.584 (inactive) | 0.423
5 | COC(=O)[C@H](C)NC(=O)CCC1CC(OC(=O)NCCc2ccc(F)cc2)CC2(CCCC(COC(=O)NCCc3ccccc3OC)O2)O1 (stereo not given in full) | 0.249 | 0.137 (inactive) | 0.351 (inactive) | 0.559 (inactive) | 0.0825 (inactive) | 0.553 | -0.343 | 0.284 | 0.519 | 0.985 | 0.121 (inactive) | -0.103 | 6.98 (inactive) | 0.0923 (inactive) | 0.209 (inactive) | 0.15 (inactive) | 0.364 | 0.577 (inactive) | 0.369 (inactive) | -0.543
6 | CO[C@H]1C[C@@H]2C[C@H](O)CC(CC(=O)O[C@@H](C=CCC(C)C)C[C@@H]3CC[C@H](C)[C@@H](C1)O3)O2 | 0.318 | -0.454 (inactive) | 0.883 (inactive) | 2.64 (inactive) | 0.405 (inactive) | 0.645 | -0.0494 | 0.778 | 0.183 | 1.02 | -0.55 (inactive) | -0.104 | 0.818 (inactive) | 0.41 (inactive) | 0.773 (inactive) | -0.0957 (inactive) | -0.254 | -1.17 (inactive) | 0.226 (inactive) | 1.2
7 | CC(C)=NOC(C)CN1CCCc2nc(C)c(C)cc21 (stereo not given) | 0.299 | 0.431 (inactive) | -0.905 (inactive) | 0.0757 (inactive) | -0.263 (inactive) | -0.0623 | 0.0074 | 0.111 | 0.386 | 1.35 | -0.477 (inactive) | -0.012 | 0.421 (inactive) | 0.774 (inactive) | 0.175 (inactive) | 0.539 (inactive) | -0.558 | -0.369 (inactive) | -0.141 (inactive) | -0.281
8 | CN1CCc2nc(-c3ccccc3)c(-c3ccccc3)cc2C1 | 0.0321 | 0.55 (inactive) | 0.99 (inactive) | 1.65 (inactive) | 0.0655 (inactive) | 0.0666 | -0.176 | 0.214 | 0.539 | 0.464 | 0.67 (inactive) | -0.0748 | 0.296 (inactive) | -0.0787 (inactive) | 0.406 (inactive) | -0.021 (inactive) | -0.76 | -0.512 (inactive) | -0.0205 (inactive) | -0.409
9 | CC(=O)OC[C@H]1O[C@@H](ON=C(C)CCN2CCCCc3nc(C)c(C)cc32)[C@H](OC(C)=O)[C@@H](OC(C)=O)[C@@H]1OC(C)=O | 0.752 | -2.39 (inactive) | 0.0375 (inactive) | 2.32 (inactive) | -0.494 (inactive) | -0.452 | 0.144 | 0.987 | 1.12 | 1.64 | -0.998 (inactive) | -0.0601 | -0.323 (inactive) | -0.558 (inactive) | 1.16 (inactive) | -1.5 (inactive) | 0.314 | -1.31 (inactive) | -1.24 (inactive) | -2.54
